The whole screen tested about 5,500 compounds, of which about 2,000 (36%) were called active. Not shown: some 18% with an inconclusive outcome. No stated cut-off is given here; in the data, active means normalized growth mostly below about 0.91 (no sharp cut-off); inconclusive means no clear call, values can overlap the other calls; inactive means mostly above about 0.92. The list shows a part of the results.
Test: chemical genetic growth profiling, strain panel (AID 1159580);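 further: tested at 20 µM; growth read once vehicle control cultures reached saturation at 30 °C; 1 = growth at the plate median or of vehicle wells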
Conditions: S. cerevisiae deletion strains, growth OD
[1] = locus YDL101C, strain DUN1, stronger effect = lower value
[2] = locus YHR030C, strain SLT2, stronger effect = lower value

Measured: normalized growth

O=C(Oc1ccc(F)cc1)c1cccs1
inactive: locus YAL013W, strain DEP1, stronger effect = lower value 1.01 | locus YBR229C, strain ROT2, stronger effect = lower value 1.01 | [1] 1.03 | locus YDR150W, strain NUM1, stronger effect = lower value 0.941 | locus YEL061C, strain CIN8, stronger effect = lower value 1 | locus YGR078C, strain PAC10, stronger effect = lower value 1.01 | [2] 0.987 | locus YHR087W, strain rtc3, stronger effect = lower value 0.992 | locus YJR043C, strain POL32, stronger effect = lower value 1.03 | locus YJR075W, strain HOC1, stronger effect = lower value 0.986 | locus YLR039C, strain RIC1, stronger effect = lower value 1.05 | locus YLR058C, strain SHM2 (second series), stronger effect = lower value 0.995 | locus YLR085C, strain ARP6, stronger effect = lower value 0.992 | locus YLR262C, strain YPT6, stronger effect = lower value 0.967 | locus YML094W, strain GIM5, stronger effect = lower value 0.989 | locus YMR219W, strain ESC1, stronger effect = lower value 0.993 | locus YMR263W, strain SAP30, stronger effect = lower value 0.966 | locus YNL153C, strain GIM3, stronger effect = lower value 1.02 | locus YNL298W, strain CLA4 (second series), stronger effect = lower value 1.03 | locus YNL322C, strain KRE1, stronger effect = lower value 1 | locus YNR030W, strain Alg12, stronger effect = lower value 1.02 | locus YPL055C, strain LGE1, stronger effect = lower value 0.91 | locus YPL241C, strain CIN2, stronger effect = lower value 1 | locus YPR135W, strain CTF4, stronger effect = lower value 1.01

O=C(Oc1ccc(C2SCCS2)cc1)c1cccs1
active: locus YFR019W, strain FAB1, stronger effect = lower value 0.689 | [2] 0.667 | locus YKL067W, strain YNK1, stronger effect = lower value 0.684 | locus YOR231W, strain MKK1, stronger effect = lower value 0.549 | locus YPL256C, strain CLN2, stronger effect = lower value 0.776
inactive: locus YAR019C, strain CDC15, stronger effect = lower value 1 | locus YBL105C, strain PKC1, stronger effect = lower value 1.01 | locus YBR135W, strain CKS1, stronger effect = lower value 0.997 | locus YBR136W, strain MEC1, stronger effect = lower value 1.01 | locus YBR160W, strain CDC28, stronger effect = lower value 1 | locus YDL017W, strain CDC7, stronger effect = lower value 0.999 | locus YDL028C, strain MPS1, stronger effect = lower value 0.993 | [1] 1.01 | locus YDL108W, strain KIN28, stronger effect = lower value 0.996 | locus YDL132W, strain cdc53, stronger effect = lower value 0.995 | locus YDL214C, strain PRR2, stronger effect = lower value 0.775 | locus YDR052C, strain DBF4, stronger effect = lower value 1.01 | locus YDR054C, strain cdc34, stronger effect = lower value 1 | locus YDR226W, strain ADK1, stronger effect = lower value 1 | locus YDR477W, strain SNF1, stronger effect = lower value 0.818 | locus YER123W, strain YCK3, stronger effect = lower value 0.812 | locus YER133W, strain GLC7, stronger effect = lower value 0.834 | locus YFL009W, strain cdc4, stronger effect = lower value 1 | locus YFL029C, strain CAK1, stronger effect = lower value 1.02 | locus YFR003C, strain YPI1, stronger effect = lower value 1.01 | locus YFR028C, strain CDC14, stronger effect = lower value 0.988 | locus YGR040W, strain KSS1, stronger effect = lower value 0.869 | locus YGR052W, strain FMP48, stronger effect = lower value 0.821 | locus YGR092W, strain DBF2, stronger effect = lower value 0.768 | locus YHR079C, strain IRE1, stronger effect = lower value 0.678 | locus YHR082C, strain KSP1, stronger effect = lower value 0.716 | locus YHR205W, strain SCH9, stronger effect = lower value 0.936 | locus YIL147C, strain SLN1, stronger effect = lower value 1 | locus YJL095W, strain BCK1, stronger effect = lower value 0.572 | locus YJL128C, strain PBS2, stronger effect = lower value 0.951 | locus YJL157C, strain FAR1, stronger effect = lower value 0.716 | locus YJR016C, strain ILV3, stronger effect = lower value 1 | locus YJR066W, strain TOR1 (second series), stronger effect = lower value 0.884 | locus YJR066W, strain TOR1, stronger effect = lower value 0.684 | locus YKL048C, strain ELM1, stronger effect = lower value 0.937 | locus YKL101W, strain HSL1, stronger effect = lower value 0.852 | locus YKL193C, strain SDS22, stronger effect = lower value 0.997 | locus YKL203C, strain TOR2, stronger effect = lower value 0.876 | locus YLR113W, strain HOG1, stronger effect = lower value 0.884 | locus YLR133W, strain CKI1, stronger effect = lower value 0.896 | locus YLR403W, strain SFP1, stronger effect = lower value 0.763 | locus YML070W, strain DAK1, stronger effect = lower value 0.726 | locus YMR001C, strain CDC5, stronger effect = lower value 1.01 | locus YMR205C, strain PFK2 (second series), stronger effect = lower value 0.805 | locus YMR277W, strain FCP1, stronger effect = lower value 1 | locus YNL006W, strain LST8, stronger effect = lower value 1 | locus YNL020C, strain ARK1, stronger effect = lower value 0.829 | locus YNL161W, strain CBK1, stronger effect = lower value 1 | locus YNL183C, strain NPR1, stronger effect = lower value 0.81 | locus YNL207W, strain RIO2, stronger effect = lower value 1 | locus YNL222W, strain SSU72, stronger effect = lower value 0.999 | locus YNL307C, strain MCK1 (second series), stronger effect = lower value 0.784 | locus YOL078W, strain AVO1, stronger effect = lower value 0.997 | locus YOL136C, strain PFK27, stronger effect = lower value 0.701 | locus YOR061W, strain CKA2, stronger effect = lower value 0.737 | locus YOR119C, strain RIO1, stronger effect = lower value 0.785 | locus YOR329C, strain SCD5, stronger effect = lower value 1.01 | locus YPL031C, strain PHO85, stronger effect = lower value 0.697 | locus YPL153C, strain RAD53, stronger effect = lower value 0.777 | locus YPL204W, strain HRR25, stronger effect = lower value 0.852 | locus YPL209C, strain IPL1, stronger effect = lower value 1.01 | locus YPR025C, strain CCL1, stronger effect = lower value 0.997 | locus YPR106W, strain ISR1, stronger effect = lower value 1.01 | locus YPR111W, strain DBF20, stronger effect = lower value 1 | strain NNK1, stronger effect = lower value 1.03 | strain TSCII, stronger effect = lower value 1.02

— PubChem BioAssay AID1159580 (chemical genetic matrix, 2015)
